# Test results: publication PMC7862700, “An all-to-all approach to the identification of sequence-specific readers for epigenetic DNA modifications on cytosine”
# Key:
# Assay in all cases: DAPPL (digital affinity profiling via proximity ligation, sequencing); 10 mM Tris-HCl pH 7.5, 50 mM NaCl, 1 mM DTT, 4% glycerol, room temperature, 30 min; GST-TFs on glutathione beads, 16-mer random dsDNA library, 0.1% formaldehyde crosslink after washing; high values mean tight binding
# FEV = biological target: T1, FEV (Homo sapiens, UniProt Q99581 1-238); details: protein: recombinant; tags: N-terminal GST; dsDNA, one strand shown
# T1 sequence: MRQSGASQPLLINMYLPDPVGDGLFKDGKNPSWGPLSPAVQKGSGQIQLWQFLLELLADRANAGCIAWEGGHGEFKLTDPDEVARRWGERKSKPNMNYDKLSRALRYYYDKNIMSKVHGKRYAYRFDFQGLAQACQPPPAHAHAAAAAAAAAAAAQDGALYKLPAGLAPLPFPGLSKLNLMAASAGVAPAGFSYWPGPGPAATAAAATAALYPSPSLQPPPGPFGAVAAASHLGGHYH
# Method in brief: (§1)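 Each value of binding signal is a hexamer's read frequency for a factor divided by the same hexamer's frequency in the tag-only sample. Barcoded, bead-captured GST fusions of human transcription factors made in yeast were pooled with that sample and incubated with 200 nmole of a random double-stranded 16-mer DNA library in Tris/NaCl/DTT/glycerol buffer at room temperature for 30 min. Washing, 0.1% formaldehyde crosslinking, proximity ligation, PCR and Illumina NextSeq500 sequencing followed.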
# ETV5 = ETV5 (Homo sapiens, UniProt P41161 1-510); details: protein: recombinant; tags: N-terminal GST; dsDNA, one strand shown
# Method in brief: as §1
# HSF1 = HSF1 (Homo sapiens, UniProt Q00613 1-529); details: protein: recombinant; tags: N-terminal GST; chain copies: 3; dsDNA, one strand shown
# Method in brief: as §1
# SPIC = biological target: T2, SPIC (Homo sapiens, UniProt Q8N5J4 1-248); details: protein: recombinant; tags: N-terminal GST; dsDNA, one strand shown
# T2 sequence: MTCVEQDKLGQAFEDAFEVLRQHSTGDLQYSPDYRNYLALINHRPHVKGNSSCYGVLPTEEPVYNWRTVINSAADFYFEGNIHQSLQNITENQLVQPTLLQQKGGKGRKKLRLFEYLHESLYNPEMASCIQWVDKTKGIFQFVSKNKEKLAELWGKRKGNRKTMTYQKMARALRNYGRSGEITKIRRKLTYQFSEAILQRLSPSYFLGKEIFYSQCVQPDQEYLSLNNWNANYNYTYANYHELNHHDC
# Method in brief: as §1
# ELF4 = ELF4 (Homo sapiens, UniProt Q99607 1-663); details: protein: recombinant; tags: N-terminal GST; dsDNA, one strand shown
# Method in brief: as §1
# ELK4 = biological target: T3, ELK4 (Homo sapiens, UniProt P28324-2 1-405); details: protein: recombinant; tags: N-terminal GST; dsDNA, one strand shown
# T3 sequence: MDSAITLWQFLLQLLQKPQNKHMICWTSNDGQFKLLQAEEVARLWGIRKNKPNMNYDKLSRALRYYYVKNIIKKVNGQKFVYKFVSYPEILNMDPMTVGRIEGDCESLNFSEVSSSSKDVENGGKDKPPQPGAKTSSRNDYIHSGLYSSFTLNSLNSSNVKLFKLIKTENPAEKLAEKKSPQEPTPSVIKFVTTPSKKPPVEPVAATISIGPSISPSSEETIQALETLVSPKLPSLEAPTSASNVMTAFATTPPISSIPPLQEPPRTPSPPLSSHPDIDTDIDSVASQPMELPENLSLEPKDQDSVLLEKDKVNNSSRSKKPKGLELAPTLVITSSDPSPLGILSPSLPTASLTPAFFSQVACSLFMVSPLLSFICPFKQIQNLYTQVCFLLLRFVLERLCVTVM
# Method in brief: as §1
# ETV2 = biological target: T4, ETV2 (Homo sapiens, UniProt O00321 1-342); details: protein: recombinant; tags: N-terminal GST; dsDNA, one strand shown
# T4 sequence: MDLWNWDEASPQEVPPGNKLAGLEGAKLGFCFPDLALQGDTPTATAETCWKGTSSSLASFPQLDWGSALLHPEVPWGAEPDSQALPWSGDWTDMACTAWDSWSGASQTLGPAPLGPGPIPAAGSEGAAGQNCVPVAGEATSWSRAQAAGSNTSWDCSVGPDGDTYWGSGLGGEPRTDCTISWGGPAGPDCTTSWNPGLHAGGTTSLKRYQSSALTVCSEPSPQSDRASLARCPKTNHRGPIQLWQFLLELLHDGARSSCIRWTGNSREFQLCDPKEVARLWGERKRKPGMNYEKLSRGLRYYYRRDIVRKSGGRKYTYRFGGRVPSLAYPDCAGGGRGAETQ
# Method in brief: as §1
# ELF3 = biological target: T5, ELF3 (Homo sapiens, UniProt P78545 1-371); details: protein: recombinant; tags: N-terminal GST; dsDNA, one strand shown
# T5 sequence: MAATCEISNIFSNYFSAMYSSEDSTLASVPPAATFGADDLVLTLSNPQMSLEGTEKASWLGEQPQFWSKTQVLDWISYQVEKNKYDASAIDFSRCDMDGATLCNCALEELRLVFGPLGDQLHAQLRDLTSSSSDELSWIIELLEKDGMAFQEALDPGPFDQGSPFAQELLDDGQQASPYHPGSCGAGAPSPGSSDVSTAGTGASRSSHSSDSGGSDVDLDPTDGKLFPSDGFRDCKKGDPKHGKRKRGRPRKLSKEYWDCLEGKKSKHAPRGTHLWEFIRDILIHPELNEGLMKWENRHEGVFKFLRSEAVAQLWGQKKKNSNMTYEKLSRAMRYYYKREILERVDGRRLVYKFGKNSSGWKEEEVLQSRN
# Method in brief: as §1
# CRX = CRX (Homo sapiens, UniProt O43186 1-299); details: protein: recombinant; tags: N-terminal GST; dsDNA, one strand shown
# Method in brief: as §1
# ETV1 = ETV1 (Homo sapiens, UniProt P50549 1-477); details: protein: recombinant; tags: N-terminal GST; dsDNA, one strand shown
# Method in brief: as §1
# ERF = biological target: T6, ERF (Homo sapiens, UniProt P50548 1-548); details: protein: recombinant; tags: N-terminal GST; dsDNA, one strand shown
# T6 sequence: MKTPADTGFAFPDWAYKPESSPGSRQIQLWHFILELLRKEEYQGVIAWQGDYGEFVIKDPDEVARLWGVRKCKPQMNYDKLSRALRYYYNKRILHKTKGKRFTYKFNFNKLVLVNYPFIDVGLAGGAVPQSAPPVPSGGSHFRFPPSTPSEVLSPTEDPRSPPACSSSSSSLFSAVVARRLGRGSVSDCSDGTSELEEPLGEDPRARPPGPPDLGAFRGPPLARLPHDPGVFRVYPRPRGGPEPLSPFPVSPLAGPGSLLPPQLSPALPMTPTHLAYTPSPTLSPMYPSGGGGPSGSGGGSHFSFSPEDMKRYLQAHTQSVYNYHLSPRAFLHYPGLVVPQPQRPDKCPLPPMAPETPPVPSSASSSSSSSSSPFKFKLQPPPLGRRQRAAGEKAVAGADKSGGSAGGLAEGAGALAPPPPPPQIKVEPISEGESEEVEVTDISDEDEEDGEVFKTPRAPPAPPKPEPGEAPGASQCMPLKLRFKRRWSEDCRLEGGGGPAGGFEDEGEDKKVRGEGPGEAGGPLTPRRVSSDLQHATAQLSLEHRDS
# Method in brief: as §1
# ETV3L = biological target: T7, ETV3L (Homo sapiens, UniProt Q6ZN32 1-361); details: protein: recombinant; tags: N-terminal GST; dsDNA, one strand shown
# T7 sequence: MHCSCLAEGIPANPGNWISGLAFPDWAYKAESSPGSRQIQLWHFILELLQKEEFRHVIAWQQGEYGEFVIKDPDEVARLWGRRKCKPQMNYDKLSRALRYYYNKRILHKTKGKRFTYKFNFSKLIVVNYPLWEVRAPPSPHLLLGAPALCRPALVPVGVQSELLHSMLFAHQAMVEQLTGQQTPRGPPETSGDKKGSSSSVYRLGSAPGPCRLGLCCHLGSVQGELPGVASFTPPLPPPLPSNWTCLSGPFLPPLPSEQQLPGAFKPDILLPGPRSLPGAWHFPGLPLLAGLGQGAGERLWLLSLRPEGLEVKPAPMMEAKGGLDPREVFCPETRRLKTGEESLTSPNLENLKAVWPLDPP
# Method in brief: as §1
# ETS2 = biological target: T8, ETS2 (Homo sapiens, UniProt P15036 1-469); details: protein: recombinant; tags: N-terminal GST; dsDNA, one strand shown
# T8 sequence: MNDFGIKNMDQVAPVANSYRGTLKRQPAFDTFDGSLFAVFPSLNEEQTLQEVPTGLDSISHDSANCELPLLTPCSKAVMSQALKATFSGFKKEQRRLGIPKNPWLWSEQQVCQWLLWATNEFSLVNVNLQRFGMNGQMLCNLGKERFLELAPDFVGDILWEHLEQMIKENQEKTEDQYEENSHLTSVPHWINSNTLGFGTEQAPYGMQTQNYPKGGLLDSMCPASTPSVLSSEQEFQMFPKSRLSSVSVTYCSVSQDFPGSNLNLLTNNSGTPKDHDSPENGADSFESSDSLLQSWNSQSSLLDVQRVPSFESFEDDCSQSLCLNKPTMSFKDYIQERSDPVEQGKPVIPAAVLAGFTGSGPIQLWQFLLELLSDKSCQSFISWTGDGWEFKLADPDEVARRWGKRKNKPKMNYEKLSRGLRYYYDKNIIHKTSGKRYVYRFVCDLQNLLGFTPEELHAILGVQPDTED
# Method in brief: as §1
# SPDEF = biological target: T9, SPDEF (Homo sapiens, UniProt O95238 1-335); details: protein: recombinant; tags: N-terminal GST; dsDNA, one strand shown
# T9 sequence: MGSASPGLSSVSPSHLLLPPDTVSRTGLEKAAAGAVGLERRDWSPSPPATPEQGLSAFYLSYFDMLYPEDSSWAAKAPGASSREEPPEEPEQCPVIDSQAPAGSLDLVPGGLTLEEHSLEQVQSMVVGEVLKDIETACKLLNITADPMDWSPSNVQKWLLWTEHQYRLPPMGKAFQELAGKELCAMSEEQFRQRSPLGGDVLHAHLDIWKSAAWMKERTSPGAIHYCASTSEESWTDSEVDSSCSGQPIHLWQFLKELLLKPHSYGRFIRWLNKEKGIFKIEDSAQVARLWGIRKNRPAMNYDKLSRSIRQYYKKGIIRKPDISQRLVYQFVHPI
# Method in brief: as §1
# ETV7 = biological target: T10, ETV7 (Homo sapiens, UniProt Q9Y603 1-341); details: protein: recombinant; tags: N-terminal GST; dsDNA, one strand shown
# T10 sequence: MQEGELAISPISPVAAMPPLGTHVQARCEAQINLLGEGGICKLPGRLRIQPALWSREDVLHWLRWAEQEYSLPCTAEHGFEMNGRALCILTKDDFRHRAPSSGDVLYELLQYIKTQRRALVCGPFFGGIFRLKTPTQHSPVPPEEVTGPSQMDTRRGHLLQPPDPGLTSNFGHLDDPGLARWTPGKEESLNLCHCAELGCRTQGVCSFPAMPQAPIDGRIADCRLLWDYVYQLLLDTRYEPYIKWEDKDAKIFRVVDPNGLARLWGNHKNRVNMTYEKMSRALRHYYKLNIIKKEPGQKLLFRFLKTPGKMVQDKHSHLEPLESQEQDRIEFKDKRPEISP
# Method in brief: as §1
# ELF5 = biological target: T11, ELF5 (Homo sapiens, UniProt Q9UKW6-2 1-255); details: protein: recombinant; tags: N-terminal GST; dsDNA, one strand shown
# T11 sequence: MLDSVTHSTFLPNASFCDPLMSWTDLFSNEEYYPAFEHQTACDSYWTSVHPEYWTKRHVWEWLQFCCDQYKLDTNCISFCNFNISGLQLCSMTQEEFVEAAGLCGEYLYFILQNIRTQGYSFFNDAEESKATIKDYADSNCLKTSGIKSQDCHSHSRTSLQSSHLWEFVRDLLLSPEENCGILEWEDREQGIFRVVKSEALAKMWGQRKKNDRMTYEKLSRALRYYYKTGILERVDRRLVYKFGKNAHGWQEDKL
# Method in brief: as §1
# ETV3 = biological target: T12, ETV3 (Homo sapiens, UniProt P41162-2 1-143); details: protein: recombinant; tags: N-terminal GST; dsDNA, one strand shown
# T12 sequence: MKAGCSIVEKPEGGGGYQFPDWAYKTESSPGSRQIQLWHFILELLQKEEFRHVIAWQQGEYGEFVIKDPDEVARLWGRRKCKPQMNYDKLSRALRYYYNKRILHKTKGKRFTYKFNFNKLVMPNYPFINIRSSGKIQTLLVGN
# Method in brief: as §1
# ETV6 = ETV6 (Homo sapiens, UniProt P41212 1-452); details: protein: recombinant; tags: N-terminal GST; dsDNA, one strand shown
# Method in brief: as §1
# ELF4, sequence (Q99607 whole entry): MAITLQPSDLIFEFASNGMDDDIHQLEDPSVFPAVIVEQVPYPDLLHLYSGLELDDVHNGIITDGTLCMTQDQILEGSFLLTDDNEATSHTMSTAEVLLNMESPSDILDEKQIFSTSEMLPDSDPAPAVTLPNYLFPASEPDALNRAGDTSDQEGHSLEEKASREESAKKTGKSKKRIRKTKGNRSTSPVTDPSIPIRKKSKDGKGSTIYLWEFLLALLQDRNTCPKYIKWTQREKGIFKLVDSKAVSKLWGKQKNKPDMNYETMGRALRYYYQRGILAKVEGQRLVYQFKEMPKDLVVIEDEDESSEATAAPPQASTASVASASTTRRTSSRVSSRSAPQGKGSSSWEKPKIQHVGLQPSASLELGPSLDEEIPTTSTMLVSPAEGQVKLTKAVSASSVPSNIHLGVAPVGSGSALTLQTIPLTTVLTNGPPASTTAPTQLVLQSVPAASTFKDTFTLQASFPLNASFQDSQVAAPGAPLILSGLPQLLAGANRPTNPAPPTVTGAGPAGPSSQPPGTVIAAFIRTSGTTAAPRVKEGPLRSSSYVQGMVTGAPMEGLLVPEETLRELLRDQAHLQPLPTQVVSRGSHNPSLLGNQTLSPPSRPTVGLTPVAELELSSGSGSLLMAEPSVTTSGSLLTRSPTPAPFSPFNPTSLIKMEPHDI
# ETV1, sequence (P50549 whole entry): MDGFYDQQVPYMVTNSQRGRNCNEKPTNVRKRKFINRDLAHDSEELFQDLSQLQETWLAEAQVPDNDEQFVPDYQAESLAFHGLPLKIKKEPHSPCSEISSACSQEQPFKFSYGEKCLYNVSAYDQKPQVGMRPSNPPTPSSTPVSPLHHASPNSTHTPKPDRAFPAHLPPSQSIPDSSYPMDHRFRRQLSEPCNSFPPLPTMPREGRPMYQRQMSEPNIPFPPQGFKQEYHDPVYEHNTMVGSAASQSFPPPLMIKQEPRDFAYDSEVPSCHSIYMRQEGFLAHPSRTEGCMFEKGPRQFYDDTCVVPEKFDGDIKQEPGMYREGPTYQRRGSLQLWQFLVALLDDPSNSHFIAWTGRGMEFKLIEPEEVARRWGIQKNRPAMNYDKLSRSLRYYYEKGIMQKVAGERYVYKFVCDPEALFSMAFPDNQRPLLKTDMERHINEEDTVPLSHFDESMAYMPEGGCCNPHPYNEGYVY
# CRX, sequence (O43186 whole entry): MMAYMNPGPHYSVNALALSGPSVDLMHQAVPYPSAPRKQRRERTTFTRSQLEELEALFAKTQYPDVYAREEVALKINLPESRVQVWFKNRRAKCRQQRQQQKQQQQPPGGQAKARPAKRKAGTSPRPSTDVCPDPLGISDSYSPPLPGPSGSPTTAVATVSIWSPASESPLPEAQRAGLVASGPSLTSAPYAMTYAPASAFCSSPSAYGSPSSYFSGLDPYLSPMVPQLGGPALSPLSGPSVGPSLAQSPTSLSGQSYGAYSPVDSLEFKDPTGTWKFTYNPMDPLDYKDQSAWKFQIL
# ETV6, sequence (P41212 whole entry): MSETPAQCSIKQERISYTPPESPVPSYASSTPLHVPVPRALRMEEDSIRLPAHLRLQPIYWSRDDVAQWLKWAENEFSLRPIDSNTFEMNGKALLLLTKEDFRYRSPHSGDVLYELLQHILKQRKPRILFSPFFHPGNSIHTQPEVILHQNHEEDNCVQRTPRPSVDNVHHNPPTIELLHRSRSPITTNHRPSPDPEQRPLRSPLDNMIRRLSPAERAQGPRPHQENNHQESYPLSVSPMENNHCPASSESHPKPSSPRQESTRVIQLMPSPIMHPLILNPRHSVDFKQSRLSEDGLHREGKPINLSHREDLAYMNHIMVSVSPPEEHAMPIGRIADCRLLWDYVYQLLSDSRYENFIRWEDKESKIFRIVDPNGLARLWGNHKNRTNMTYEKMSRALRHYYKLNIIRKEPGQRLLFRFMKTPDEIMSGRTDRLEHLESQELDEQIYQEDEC
# ETV5, sequence (P41161 whole entry): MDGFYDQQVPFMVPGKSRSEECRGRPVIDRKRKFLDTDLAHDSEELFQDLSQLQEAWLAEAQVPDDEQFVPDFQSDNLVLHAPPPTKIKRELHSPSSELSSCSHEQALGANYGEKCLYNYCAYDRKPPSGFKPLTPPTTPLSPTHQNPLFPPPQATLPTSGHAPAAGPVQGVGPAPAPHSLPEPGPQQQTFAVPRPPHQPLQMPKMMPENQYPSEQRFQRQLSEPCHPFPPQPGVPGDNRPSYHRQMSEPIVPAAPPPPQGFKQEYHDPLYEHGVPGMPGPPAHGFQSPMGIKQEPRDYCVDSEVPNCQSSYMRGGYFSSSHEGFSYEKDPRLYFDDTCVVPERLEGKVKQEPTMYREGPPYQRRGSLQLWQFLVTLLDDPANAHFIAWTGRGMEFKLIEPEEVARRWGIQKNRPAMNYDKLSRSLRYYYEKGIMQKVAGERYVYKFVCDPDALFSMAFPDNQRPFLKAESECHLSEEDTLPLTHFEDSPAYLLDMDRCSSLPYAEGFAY
# HSF1, sequence (Q00613 whole entry): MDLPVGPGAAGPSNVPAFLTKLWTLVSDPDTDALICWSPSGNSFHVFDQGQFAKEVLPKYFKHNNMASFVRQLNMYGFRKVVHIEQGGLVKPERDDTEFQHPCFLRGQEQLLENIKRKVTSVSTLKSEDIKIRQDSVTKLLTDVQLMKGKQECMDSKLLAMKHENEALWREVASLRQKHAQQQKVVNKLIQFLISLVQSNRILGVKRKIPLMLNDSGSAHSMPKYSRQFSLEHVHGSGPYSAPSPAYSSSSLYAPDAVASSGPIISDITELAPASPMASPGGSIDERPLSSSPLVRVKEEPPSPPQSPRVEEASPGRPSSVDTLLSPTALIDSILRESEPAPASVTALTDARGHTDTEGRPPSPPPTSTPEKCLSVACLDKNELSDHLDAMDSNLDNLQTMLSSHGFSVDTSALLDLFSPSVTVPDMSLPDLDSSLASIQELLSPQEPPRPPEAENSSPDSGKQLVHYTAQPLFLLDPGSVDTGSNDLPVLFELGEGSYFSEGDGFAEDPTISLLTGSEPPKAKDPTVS
sequence,measurement,setting,value
ACTTTA,binding signal,FEV,"1.15 fold enrichment (6-mer frequency, TF over GST control)"
same,binding signal,ETV5,"1.21 fold enrichment (6-mer frequency, TF over GST control)"
same,binding signal,HSF1,"1.33 fold enrichment (6-mer frequency, TF over GST control)"
same,binding signal,SPIC,"1.21 fold enrichment (6-mer frequency, TF over GST control)"
same,binding signal,ELF4,"1.23 fold enrichment (6-mer frequency, TF over GST control)"
same,binding signal,ELK4,"1.15 fold enrichment (6-mer frequency, TF over GST control)"
same,binding signal,ETV2,"1.26 fold enrichment (6-mer frequency, TF over GST control)"
same,binding signal,ELF3,"1.23 fold enrichment (6-mer frequency, TF over GST control)"
same,binding signal,CRX,"1.54 fold enrichment (6-mer frequency, TF over GST control)"
same,binding signal,ETV1,"1.21 fold enrichment (6-mer frequency, TF over GST control)"
same,binding signal,ERF,"1.12 fold enrichment (6-mer frequency, TF over GST control)"
same,binding signal,ETV3L,"1.26 fold enrichment (6-mer frequency, TF over GST control)"
same,binding signal,ETS2,"1.25 fold enrichment (6-mer frequency, TF over GST control)"
same,binding signal,SPDEF,"1.08 fold enrichment (6-mer frequency, TF over GST control)"
same,binding signal,ETV7,"1.29 fold enrichment (6-mer frequency, TF over GST control)"
same,binding signal,ELF5,"1.15 fold enrichment (6-mer frequency, TF over GST control)"
same,binding signal,ETV3,"1.19 fold enrichment (6-mer frequency, TF over GST control)"
same,binding signal,ETV6,"1.18 fold enrichment (6-mer frequency, TF over GST control)"
